This is part of a sample that, as a whole, favours compounds with a hit. Of some 83,000 tested, about 20% had one in any assay.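 96-well plates, one dose, 48 hours. Percent growth reported; active if below 10.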 Unmarked numbers belong to inactive results. The source made the active and inactive calls.
Experiments:
Experiment in all cases: NCI-60 one-dose screen, 48 h (100 = growth as untreated, 0 = no growth, -100 = all killed)
Details in all cases: 10 µM unless noted
NCI-H23 lung = test system: NCI-H23 lung
NCI-H226 lung = test system: NCI-H226 lung
NCI-H322M lung = test system: NCI-H322M lung
NCI-H460 lung = test system: NCI-H460 lung
HOP-92 NSCLC = test system: HOP-92 NSCLC
NCI-H522 lung = test system: NCI-H522 lung
A549/ATCC NSCLC = test system: A549/ATCC NSCLC
786-0 renal = test system: 786-0 renal
COLO 205 colon = test system: COLO 205 colon

SMILES	growth (NCI-H23 lung)	growth (NCI-H226 lung)	growth (NCI-H322M lung)	growth (NCI-H460 lung)	growth (HOP-92 NSCLC)	growth (NCI-H522 lung)	growth (A549/ATCC NSCLC)	growth (786-0 renal)	growth (COLO 205 colon)
Nc1ccc(S(=O)(=O)O)c2cc(S(=O)(=O)O)cc(O)c12	110%	105%	117%	108%	124%	103%	104%	101%	105%
COC(=O)c1[nH]cnc1/N=N/N(C)CCO	96.3%	101%	108%	105%	128%	92%	109%	93.5%	120%
CC(=O)OC(C(=O)c1ccccc1)c1ccccc1 (centres undefined)	111%	98.9%	99.8%	101%	58%	90.6%	106%	100%	107%
CNC(=O)c1c(C)oc2cc(Oc3ncnc4cc(OC)c(OC)cc34)ccc12	93.8%	59.4%	93.9%	106%	81.1%	89.5%	81.1%	102%	108%
CN1CCN(CCCOc2cccc3nc(Nc4ccc(Cl)c(C(F)(F)F)c4)ccc23)CC1	18.8%	77.1%	15.9%	-19.3% (active)	10.2%	-40.6% (active)	6.87% (active)	-42.9% (active)	-61.6% (active)
CC(=O)c1c(C)c2cnc(Nc3ccc(N4CCNCC4)cn3)nc2n(C2CCCC2)c1=O	50.9%	52.7%	31.9%	14.1%	66%	-76.7% (active)	22.6%	24.9%	18.5%
N#Cc1c(-c2ccc(C(F)(F)F)cc2)c(F)c(NCCC2CCC(O)C2)n2c1nc1ccccc12 (centres undefined)	72.5%	69.2%	58.5%	42%	32.5%	65.7%	52.8%	69.4%	41.1%
Clc1ccc2c(NCCCNCc3ccc4c(c3)OCO4)ccnc2c1	72.7%	80.1%	71.8%	60.5%	47.4%	20.1%	51.2%	66.8%	-56.6% (active)
O=c1sn(-c2cccc3ccccc23)c(=O)n1Cc1ccccc1	100%	96.8%	102%	101%	89.3%	74.4%	70.7%	107%	89.8%
NC(=O)c1n[nH]n2c1nc(=O)c1c3c(sc12)CCCC3	101%	91.4%	101%	109%	91.7%	102%	92.7%	106%	103%
CCc1nc2cc(/C=C/C(=O)NO)c(F)cc2c(=O)n1CCc1ccccc1	-5.22% (active)	3.63% (active)	20.5%	3.81% (active)	7.39% (active)	10.6%	-2.46% (active)	0.452% (active)	-33.1% (active)
CS(=O)(=O)N1CCc2c(-c3cnc(N)nc3)nc(N3CCOCC3)nc21	22.9%	5.8% (active)	-12.9% (active)	10%	-22.5% (active)	10.5%	-0.665% (active)	-13.7% (active)	-6.6% (active)
Cc1sc2c(c1C)c(=O)nc1c(-c3nc(-c4ccccc4)cs3)n[nH]n12	91.9%	89.9%	101%	96.2%	98.5%	94.3%	93%	103%	102%
Nc1c(Cl)cccc1[N+](=O)[O-]	106%	101%	110%	104%	96.6%	118%	101%	109%	114%
COC(=O)CNC(=O)[C@@H](OC)[C@@H]1Cc2cc3cc(OC4CC(OC5CC(O)C(O)C(C)O5)C(O)C(C)O4)c(C)c(O)c3c(O)c2C(=O)[C@H]1OC1CC(OC2CC(OC3CC(C)(O)C(O)C(C)O3)C(O)C(C)O2)C(O)C(C)O1 (some centres undefined)	-16.8% (active)	-10% (active)	15.7%	9.15% (active)	9.61% (active)	-19% (active)	7.82% (active)	-2.99% (active)	-17.6% (active)
Clc1ccc2c(NCCNc3nc(N4CCCC4)nc4ccccc34)ccnc2c1	11.4%	-31.2% (active)	-7.37% (active)	-23.6% (active)	-1.92% (active)	-48% (active)	-4.72% (active)	-77.4% (active)	-81.4% (active)
C=C1C[C@H](O)[C@H](Br)C(C)(C)[C@@]12CCC(C)=C(Cl)C2	12.9%	14.8%	40.3%	13%	23.6%	15.7%	6.49% (active)	16.7%	-79.1% (active)
C/C(=N\NC(=O)Cn1c(-c2ccc(S(C)(=O)=O)cc2)nc2ccccc21)c1ccc(Cl)cc1	86.9%	83.4%	94.8%	97.3%	98.3%	75.5%	77.6%	102%	93.4%
Cn1ncc(Cl)c1-c1cc(C(=O)N[C@H](CN)Cc2ccc(F)c(F)c2)oc1Cl	11.3%	11.8%	18.8%	2.97% (active)	-58.5% (active)	-66.7% (active)	-53.4% (active)	-46.7% (active)	-77.9% (active)
Cc1cc(Nc2nc(N[C@@H](C)c3ncc(F)cn3)ncc2Cl)n[nH]1	69.9%	46.8%	52.8%	81.6%	108%	68.3%	66.2%	73.8%	44.1%
Cc1cn(-c2cc(NC(=O)c3ccc(C)c(Nc4nccc(-c5cnccn5)n4)c3)cc(C(F)(F)F)c2)cn1	73%	86.9%	95.3%	61.7%	89%	43.1%	62.5%	97.7%	25.3%
COc1c(C(NC(=O)c2ccccc2)c2sccc2C)cc(Cl)c2cccnc12 (centres undefined)	100%	89.1%	99.8%	106%	104%	72.4%	75.7%	98.9%	121%
CCNC(=O)C#Cc1ccc2c(C(=Nc3ccc(CN(C)C)cc3)c3ccccc3)c(O)[nH]c2c1	14%	38.6%	14.4%	16.5%	-66.8% (active)	48.9%	6.49% (active)	24.2%	-41% (active)
CO[C@H]1C[C@@H]2CC[C@@H](C)[C@@](O)(O2)C(=O)C(=O)N2CCCC[C@H]2C(=O)O[C@H]([C@H](C)C[C@@H]2CC[C@@H](OC(=O)C(C)(CO)CO)[C@H](OC)C2)CC(=O)[C@H](C)/C=C(\C)[C@@H](O)[C@@H](OC)C(=O)[C@H](C)C[C@H](C)\C=C/C=C/C=C/1C	44.4%	34.3%	38.5%	22.6%	9.36% (active)	22.7%	22%	26.2%	28.5%
c1cc[n+](Cc2c3ccccc3cc3c2ccc2ccccc23)cc1	16.9%	26.3%	53.9%	42.8%	25%	18.4%	63.7%	38%	2.06% (active)
C=CC(=O)N1CCC[C@@H](n2nc(-c3ccc(Oc4ccccc4)cc3)c3c(N)ncnc32)C1	95.3%	45%	-1.22% (active)	90%	28.3%	1.41% (active)	46.6%	30.4%	61.3%
O=C(Nc1ccc(C2=NCCCN2)cc1)c1ccc(C(=O)Nc2ccc(C3=NCCCN3)cc2)nc1	102%	101%	111%	107%	131%	96.1%	141%	96.6%	125%
O=C(Nc1cn[nH]c1-c1nc2ccc(CN3CCOCC3)cc2[nH]1)NC1CC1	23.5%	6.37% (active)	37.6%	34.4%	-2.75% (active)	11.5%	48.6%	13.6%	-39% (active)
COc1ccc2c(CCc3ccc(Cl)cc3)c3[n+](cc2c1OC)CCc1cc2c(cc1-3)OCO2	26.1%	71.4%	90.4%		25%	13.4%	50.7%	73.4%	27.1%
Cc1cc(N2CCOCC2)nc(N(CCNc2ccnc3cc(Cl)ccc23)Cc2cccs2)n1	35.4%	54.6%	26.9%	7.16% (active)	15.6%	-21.5% (active)	28.7%	-35.2% (active)	-69.2% (active)
